# Laboratory results from publication PMC8384837, “Expanding the binding specificity for RNA recognition by a PUF domain”.
# Where a chain is given by its changes, count along the chain named.
# What was measured:
# Assay in all cases: yeast three-hybrid, YBZ-1, SC-Leu-His + 0.5 mM 3-AT, 4 days
# Details in all cases: tags: N-Gal4 AD-HA kept; label: inside an RPR1-promoter hybrid RNA with tandem MS2 sites; ssRNA
# [1] = target: PUM1 PUF domain R5-GKH (Homo sapiens, UniProt Q14671 828-1176, C1007G;R1008K;Q1011H)
# How it was run: (§1)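 Matching RNA elements and Pumilio-1 PUF domain libraries, randomized at the three base-contacting residues of every repeat, were co-expressed from a centromeric plasmid in strain YBZ-1 (LexA–MS2 coat fusion, HIS3 reporter). The repeat regions were PCR-amplified and Illumina-sequenced from cells grown four days on SC-Leu (input) or SC-Leu-His + 0.5 mM 3-AT (selection). The interaction score is the log change in variant frequency from input to selection. It is computed in log2, with a pseudocount of 1 for absent variants.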
# [2] = target: PUM1 PUF domain R5-RYT (Homo sapiens, UniProt Q14671 828-1176, C1007R;R1008Y;Q1011T)
# How it was run: as §1
# [3] = target: PUM1 PUF domain R5-NDG (Homo sapiens, UniProt Q14671 828-1176, C1007N;R1008D;Q1011G)
# How it was run: as §1
# [4] = target: T1, PUM1 PUF domain R6-MYL (Homo sapiens, UniProt Q14671 828-1176, N1043M;Q1047L)
# T1 sequence: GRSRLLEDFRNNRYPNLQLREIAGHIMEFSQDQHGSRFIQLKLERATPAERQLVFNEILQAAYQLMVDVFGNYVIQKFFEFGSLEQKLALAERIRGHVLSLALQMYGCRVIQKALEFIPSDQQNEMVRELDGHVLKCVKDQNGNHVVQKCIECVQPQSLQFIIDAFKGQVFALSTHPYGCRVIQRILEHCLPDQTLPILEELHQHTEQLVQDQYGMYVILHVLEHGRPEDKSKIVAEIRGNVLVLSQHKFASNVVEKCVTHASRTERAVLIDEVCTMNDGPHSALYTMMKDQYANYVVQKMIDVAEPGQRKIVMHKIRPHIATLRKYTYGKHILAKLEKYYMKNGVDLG
# How it was run: as §1
# [5] = target: PUM1 PUF domain R4-LHW (Homo sapiens, UniProt Q14671 828-1176, N971L;Q975W)
# How it was run: as §1
# [6] = target: T2, PUM1 PUF domain R6-KFS (Homo sapiens, UniProt Q14671 828-1176, N1043K;Y1044F;Q1047S)
# T2 sequence: T1 sequence with M216K, Y217F, L220S
# How it was run: as §1
# [7] = target: PUM1 PUF domain R8-NWR (Homo sapiens, UniProt Q14671 828-1176, Y1123W;Q1126R)
# How it was run: as §1
# [8] = target: T3, PUM1 PUF domain R6-LWK (Homo sapiens, UniProt Q14671 828-1176, N1043L;Y1044W;Q1047K)
# T3 sequence: T1 sequence with M216L, Y217W, L220K
# How it was run: as §1
# [9] = target: T4, PUM1 PUF domain R6-VWS (Homo sapiens, UniProt Q14671 828-1176, N1043V;Y1044W;Q1047S)
# T4 sequence: T1 sequence with M216V, Y217W, L220S
# How it was run: as §1
# [10] = target: PUM1 PUF domain R4-EHA (Homo sapiens, UniProt Q14671 828-1176, N971E;Q975A)
# How it was run: as §1
# [11] = target: PUM1 PUF domain R4-VCA (Homo sapiens, UniProt Q14671 828-1176, N971V;H972C;Q975A)
# How it was run: as §1
# [12] = target: T5, PUM1 PUF domain R6-SWD R7-NPG (Homo sapiens, UniProt Q14671 828-1176, N1043S;Y1044W;Q1047D;S1079N;N1080P;E1083G)
# T5 sequence: T1 sequence with M216S, Y217W, L220D, S252N, N253P, E256G
# How it was run: as §1
# [13] = target: PUM1 PUF domain R8-SWE (Homo sapiens, UniProt Q14671 828-1176, N1122S;Y1123W;Q1126E)
# How it was run: as §1
# [14] = target: PUM1 PUF domain R3-RAA (Homo sapiens, UniProt Q14671 828-1176, C935R;R936A;Q939A)
# How it was run: as §1
# [15] = target: PUM1 PUF domain R5-NAR (Homo sapiens, UniProt Q14671 828-1176, C1007N;R1008A;Q1011R)
# How it was run: as §1
# [16] = target: PUM1 PUF domain R5-KTC (Homo sapiens, UniProt Q14671 828-1176, C1007K;R1008T;Q1011C)
# How it was run: as §1
# [17] = target: PUM1 PUF domain R5-KHI (Homo sapiens, UniProt Q14671 828-1176, C1007K;R1008H;Q1011I)
# How it was run: as §1
sequence,measurement,setting,value
GGCUAGAACUAGUGGAUCCCCCGGCGCCCGGCGGCUCGAGCCCGGGUAAGUGUUAAUAGUCUGCAUGCCGCCGGGCGCCAUGCCUGCAGGUCGACUCUAGAAAACAUG,binding signal,[1],3.15 log2 enrichment (interaction score)
same,binding signal,[2],3.93 log2 enrichment (interaction score)
same,binding signal,[3],3.34 log2 enrichment (interaction score)
GGCUAGAACUAGUGGAUCCCCCGGCGCCCGGCGGCUCGAGCCCGGGUAAGUGUAAAUAGUCUGCAUGCCGCCGGGCGCCAUGCCUGCAGGUCGACUCUAGAAAACAUG,binding signal,[2],1.24 log2 enrichment (interaction score)
same,binding signal,[4],4.67 log2 enrichment (interaction score)
same,binding signal,[5],3.75 log2 enrichment (interaction score)
same,binding signal,[6],3.11 log2 enrichment (interaction score)
same,binding signal,[7],2.23 log2 enrichment (interaction score)
same,binding signal,[8],5.88 log2 enrichment (interaction score)
same,binding signal,[9],2.66 log2 enrichment (interaction score)
GGCUAGAACUAGUGGAUCCCCCGGCGCCCGGCGGCUCGAGCCCGGGUAAGUGUAUAUAGUCUGCAUGCCGCCGGGCGCCAUGCCUGCAGGUCGACUCUAGAAAACAUG,binding signal,[10],2.96 log2 enrichment (interaction score)
same,binding signal,[11],2.82 log2 enrichment (interaction score)
GGCUAGAACUAGUGGAUCCCCCGGCGCCCGGCGGCUCGAGCCCGGGUAAGUUGAAAUAGUCUGCAUGCCGCCGGGCGCCAUGCCUGCAGGUCGACUCUAGAAAACAUG,binding signal,[12],5.9 log2 enrichment (interaction score)
GGCUAGAACUAGUGGAUCCCCCGGCGCCCGGCGGCUCGAGCCCGGGUAAGCGUAAAUAGUCUGCAUGCCGCCGGGCGCCAUGCCUGCAGGUCGACUCUAGAAAACAUG,binding signal,[13],2.43 log2 enrichment (interaction score)
same,binding signal,[7],3.79 log2 enrichment (interaction score)
GGCUAGAACUAGUGGAUCCCCCGGCGCCCGGCGGCUCGAGCCCGGGUAAGUGUAAUUAGUCUGCAUGCCGCCGGGCGCCAUGCCUGCAGGUCGACUCUAGAAAACAUG,binding signal,[14],3.66 log2 enrichment (interaction score)
GGCUAGAACUAGUGGAUCCCCCGGCGCCCGGCGGCUCGAGCCCGGGUAAGUGUCAAUAGUCUGCAUGCCGCCGGGCGCCAUGCCUGCAGGUCGACUCUAGAAAACAUG,binding signal,[15],4.29 log2 enrichment (interaction score)
same,binding signal,[16],4.69 log2 enrichment (interaction score)
GGCUAGAACUAGUGGAUCCCCCGGCGCCCGGCGGCUCGAGCCCGGGUAAGUGAAAAUAGUCUGCAUGCCGCCGGGCGCCAUGCCUGCAGGUCGACUCUAGAAAACAUG,binding signal,[9],7.2 log2 enrichment (interaction score)
GGCUAGAACUAGUGGAUCCCCCGGCGCCCGGCGGCUCGAGCCCGGGUAAGUGUGAAUAGUCUGCAUGCCGCCGGGCGCCAUGCCUGCAGGUCGACUCUAGAAAACAUG,binding signal,[17],4.47 log2 enrichment (interaction score)
